# Measured values from PubChem BioAssay AID624351 (Southern Research Specialized Biocontainment Screening …, 2012).
# Screen size: about 2,400 compounds; about 1,400 (58%) were called active.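 The calls were made as follows: active = inhibition of 30% or more at any tested dose; inconclusive = primary hits over the limit that were never retested; inactive = the rest.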 So high a share suggests a set chosen from earlier hits. Some of the results follow.
# Experiment: coupled detection enzyme interference, dose response, artefact control for MgcRacGAP inhibitor project, biochemical, coupled enzyme counter-screen (AID 624351);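 also: signal is the ADP detection kit reading of free GDP without any GAP enzyme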
# Conditions: ADP Hunter coupled enzyme counter-screen, fluorescence, no MgcRacGAP; series mostly up to 80 µM
row,SMILES,IC50
1,Oc1ccc(/C=N/Nc2nc(N3CCCC3)nc(N3CCCC3)n2)cc1O,48.3 µM (active)
2,O=C(CN1CCN(c2ccc(O)cc2)CC1)Nc1ccccc1C(=O)NCCc1ccccc1,32.9 µM (active)
3,CCN(CC)C(=O)C1CCCN(Cc2ccc3c(c2)OCO3)C1 (centres undefined),inactive
4,CCN(CC)CCOC(=O)c1ccc(N/C=C(/C#N)c2nc(-c3ccc4c(c3)OCO4)cs2)cc1,inactive
5,C/C(=N\NC(=O)c1cccc(N/N=C(\C)c2cc(O)ccc2O)c1)c1cc(O)ccc1O,75.5 µM (active)
6,COCCCNC1=C(C#N)C(=O)NC(c2cccs2)S1 (centres undefined),inactive
7,C#CCOCCOCCOCCNc1nc(N2CCN(C(=O)[C@H](CCCN=C(N)N)n3cc(C(N)[C@H](C)CC)nn3)CC2)nc(N2CCN(C(=O)[C@H](CCCN=C(N)N)n3cc(C(N)[C@@H](C)CC)nn3)CC2)n1 (some centres undefined),inactive
8,CC[n+]1c(/C=C/N(C)c2ccccc2)oc2ccc(Cl)cc21,inactive
9,O=C(COc1ccccc1)NCC(=O)N/N=C/c1ccc(O)cc1O,66.1 µM (active)
10,CCCc1nc2ccccc2c(=O)n1/N=C/c1ccc(O)c(O)c1,41.7 µM (active)
11,OC(CNCC1COc2ccccc2O1)COCc1cccs1 (centres undefined),inactive
12,CCOc1ccc(C2NC(=O)C(C#N)=C(S)N2c2ccc(OC)cc2)cc1OC (centres undefined),inactive
13,CCN(CC)c1ccc(N=Cc2ccccc2[N+](=O)[O-])cc1,27.2 µM (active)
14,COc1cc(CNc2ccc(N3CCN(C(C)=O)CC3)cc2)ccc1OCc1ccccc1,13.4 µM (active)
15,COc1cc(/C=N/NC(=O)c2cnccn2)ccc1O,25.9 µM (active)
16,COc1ccc(/C=N/Nc2nc(N3CCCC3)nc(N3CCCC3)n2)cc1O,71.1 µM (active)
17,Nc1ccc(N=Nc2ccc(O)cc2)c(N)n1,10.2 µM (active)
18,C=C1CC(C(=O)N/N=C/c2ccc(O)cc2)C1,45.9 µM (active)
19,CC(CN1CCN(Cc2ccccc2)CC1)c1ccccc1 (centres undefined),inactive
20,CCN(CC)CC(=O)NN(Cc1ccccc1)c1ccccc1,inactive

row,SMILES,IC50
1,N#CC1=C(N)NC(=S)C(C(N)=O)C1c1ccc([N+](=O)[O-])cc1 (centres undefined),inactive
2,CCOc1ccc(C2NC(=O)C(C#N)=C(S)N2c2ccc(C)cc2)cc1OC (centres undefined),inactive
3,CC1=NN(c2ccccc2)C(=O)C1/C=C1\NC(=S)NC1=O (centres undefined),inactive
4,COc1cccc(CN2CCN(C(=O)c3ccco3)CC2)c1OC,inactive
5,COc1ccc(CN2CCN(Cc3ccccc3F)CC2)cc1OC,inactive
6,Oc1ccc(N2CCN(c3ccnc4cc(Cl)ccc34)CC2)cc1,53.3 µM (active)
7,COC(=O)C1=C(C)N(CC2CCCO2)C(=O)/C1=C\c1ccc(O)cc1 (centres undefined),24.4 µM (active)
8,Cc1ccccc1CN1CCN(C(=O)c2cccc3ccccc23)CC1,inactive
9,CCC1=NN2C(=N)/C(=C\c3ccc(SCc4ccco4)o3)C(=O)N=C2S1,inactive
10,Nc1[nH]c2cc([N+](=O)[O-])ccc2c1-c1ccccn1,75.4 µM (active)
11,CN(c1ccc(O)cc1)c1nc(-c2cccnc2)cs1,19.9 µM (active)
12,O=[N+]([O-])c1cc([N+](=O)[O-])c2nonc2c1Nc1ccc(O)cc1,44.7 µM (active)
13,CCN1CCN(CCOc2cccc(Cl)c2Cl)CC1,inactive
14,COc1ccc(-c2cnnc(N/N=C/c3ccc(O)c(O)c3)n2)cc1,73.9 µM (active)
15,O=C(CN1CCCCCC1)Nc1nc2ccccc2s1,inactive
16,O=C1C2C3C=CC(CC3)C2C(=O)N1/N=C/c1ccc(O)c(O)c1 (centres undefined),64.1 µM (active)
17,CCC(CC)NCc1ccc2c(c1)c1ccccc1n2CC,inactive
18,c1nc(SSc2ncnc3nc[nH]c23)c2[nH]cnc2n1,inactive
19,COc1cccc(OC)c1C(=O)N1CCN(Cc2ccc3c(c2)OCO3)CC1,inactive
